“And” between values parts separate entries of the source, which are not always exact repeats. Equal entries are not always repeated.
Legend:
Type in all cases: functional
[1] = test system: Plasmodium falciparum; test: GSK_TCMDC: Inhibition of Plasmodium falciparum 3D7 in whole red blood cells, using parasite LDH activity as an index of growth. Test compounds present at 2uM
[2] = test system: Plasmodium falciparum; test: GSK_TCMDC: Inhibition of Plasmodium falciparum Dd2 in whole red blood cells, using parasite LDH activity as an index of growth. Test compounds present at 2uM
[3] = test system: HepG2; test: GSK_TCMDC: Percent inhibition of human HepG2 cell line. Test compounds present at 10uM.

**Q.** What does the source list for CC[C@H]1CN2CC[C@H]1C[C@H]2C(O)c1cc(OC)nc2ccccc12 (some centres undefined)?
**A.** Inhibition [1]: 100%; Inhibition [2]: 98%; Inhibition [3]: 0%

**Q.** With O=S(=O)(NC1CCC(CN2CCC(c3c[nH]c4ccccc34)CC2)CC1)c1ccc(Cl)c(Cl)c1 (centres undefined) as the molecule, how does the Inhibition [1] read?
**A.** 97%

**Q.** What about the Inhibition [2] of the same molecule?
**A.** 32%

**Q.** And the Inhibition [3]?
**A.** 36%

**Q.** What does the source list for O=C(NC1CCN(CCc2c[nH]c3ccc(F)cc23)CC1)c1ncc(-c2ccccc2)[nH]1.O=C(O)C(F)(F)F?
**A.** Inhibition [1]: 100%; Inhibition [2]: 69%; Inhibition [3]: 0%

**Q.** Cc1ccc(CC(C)NCC(O)c2cccc(C(F)(F)F)c2)cc1.O=C(O)/C=C/C(=O)O (centres undefined) was tested. Which Inhibition [1] did it give?
**A.** 100%

**Q.** What about the Inhibition [2] of the same molecule?
**A.** 54%

**Q.** And the Inhibition [3]?
**A.** 5%

**Q.** How did the Inhibition [1] turn out when Cc1ccc2c(C3=CCN(CCCCC4(C)C(=O)Nc5c(F)cccc54)CC3)c(C)[nH]c2c1 (centres undefined) was run?
**A.** 95%

**Q.** What about the Inhibition [2] of the same molecule?
**A.** 89%

**Q.** What about the Inhibition [3] of the same molecule?
**A.** 5%

**Q.** How did the Inhibition [1] turn out when O=C(CCCCCc1ccccc1)NC1CCC(CN2CCC(c3c[nH]c4ccccc34)CC2)CC1 (centres undefined) was run?
**A.** 86%

**Q.** And the Inhibition [2]?
**A.** 5%

**Q.** And the Inhibition [3]?
**A.** 34%

**Q.** With CN(C)CCC(=O)c1ccccc1.Cl as the molecule, how does the Inhibition [1] read?
**A.** 100%

**Q.** What about the Inhibition [2] of the same molecule?
**A.** 5%

**Q.** What about the Inhibition [3] of the same molecule?
**A.** 11%

**Q.** For COc1ccc2nc(-c3ccc(F)cc3)cc([C@@H](O)[C@@H]3C[C@@H]4CCN3CC4C=NO)c2c1 (some centres undefined), which Inhibition [1] is on record?
**A.** 100%

**Q.** What about the Inhibition [2] of the same molecule?
**A.** 94%

**Q.** What about the Inhibition [3] of the same molecule?
**A.** 14%

**Q.** How did the Inhibition [1] turn out when O=C(/C=C/c1ccc(Cl)c(Cl)c1)Nc1cccc(CN2CCC(c3c[nH]c4ccccc34)CC2)c1 was run?
**A.** 99%

**Q.** And the Inhibition [2]?
**A.** 91%

**Q.** And the Inhibition [3]?
**A.** 15%

**Q.** Which Inhibition [1] does the source give for Cc1c(C(=O)NC2CCC(CN3CCC(c4c[nH]c5ccccc45)CC3)CC2)cnn1-c1c(Cl)cc(Cl)cc1Cl (centres undefined) here?
**A.** 100%

**Q.** What about the Inhibition [2] of the same molecule?
**A.** 97%

**Q.** And the Inhibition [3]?
**A.** 53%

**Q.** Which results are given for CCCCOC(C(=O)OCC1CCCN1C)(c1ccccc1)c1ccccc1 (centres undefined)?
**A.** Inhibition [1]: 100%; Inhibition [2]: 2%; Inhibition [3]: 3%

**Q.** Which Inhibition [1] does the source give for CN(c1cc(NC(=O)c2ccc(F)cc2)ccn1)C1CCN(Cc2cccc(O)c2)CC1.O=C(O)C(F)(F)F here?
**A.** 100%

**Q.** What about the Inhibition [2] of the same molecule?
**A.** 82%

**Q.** What about the Inhibition [3] of the same molecule?
**A.** 3%

**Q.** For CCCCC1(NC(=O)[C@H](CC(C)C)Nc2ccc(C#N)c3ccccc23)CCCCC1.O=C(O)C(F)(F)F, which Inhibition [1] is on record?
**A.** 96%

**Q.** What about the Inhibition [2] of the same molecule?
**A.** 47%

**Q.** What about the Inhibition [3] of the same molecule?
**A.** 37%

**Q.** Brc1cnc(NC2=NCCN2)c(Br)c1.Cl was tested. Which Inhibition [1] did it give?
**A.** 99%

**Q.** What about the Inhibition [2] of the same molecule?
**A.** 0%

**Q.** What about the Inhibition [3] of the same molecule?
**A.** 0%

**Q.** What does the source list for CC(C)CNCc1ccc(-c2cccc(CN(C(=O)CCC3CCCC3)C3CCN(Cc4ccccc4)CC3)c2)cc1.O=C(O)C(F)(F)F?
**A.** Inhibition [1]: 100%; Inhibition [2]: 92%; Inhibition [3]: 62%

**Q.** Which results are given for C/C=C1\CN2CC[C@H]1C[C@H]2[C@H](O)c1ccnc2ccc(OC)cc12.O=S(=O)(O)O?
**A.** Inhibition [1]: 99%; Inhibition [2]: 61%; Inhibition [3]: 0%

**Q.** Which Inhibition [1] does the source give for CC(C)CNCc1cccc(-c2cccc(CN(C(=O)Nc3ccccc3)C3CCN(Cc4ccccc4)CC3)c2)c1.O=C(O)C(F)(F)F here?
**A.** 100%

**Q.** And the Inhibition [2]?
**A.** 89%

**Q.** What about the Inhibition [3] of the same molecule?
**A.** 31%

**Q.** How did the Inhibition [1] turn out when CCCCCC(C)C(C)c1cc(O)c2c3c(c(=O)oc2c1)CN(Cc1ccccc1)CC3.Cl (centres undefined) was run?
**A.** 99%

**Q.** What about the Inhibition [2] of the same molecule?
**A.** 47%

**Q.** What about the Inhibition [3] of the same molecule?
**A.** 4%

**Q.** How did the Inhibition [1] turn out when CCOc1ccc(Br)cc1/C=C/C(=O)Nc1ccc2c(c1)C1CCC2N1C.O=C(O)C(F)(F)F (centres undefined) was run?
**A.** 89%

**Q.** And the Inhibition [2]?
**A.** 26%

**Q.** What about the Inhibition [3] of the same molecule?
**A.** 60%

**Q.** For CCOC(C(=O)OCCN(C(C)C)C(C)C)(c1ccccc1)c1ccccc1, which Inhibition [1] is on record?
**A.** 97%

**Q.** What about the Inhibition [2] of the same molecule?
**A.** 4%

**Q.** And the Inhibition [3]?
**A.** 4%

**Q.** With Cc1ccc(CC(C)NC[C@H](O)c2cccc(Cl)c2)cc1 (some centres undefined) as the molecule, how does the Inhibition [1] read?
**A.** 93%

**Q.** And the Inhibition [2]?
**A.** 64%

**Q.** And the Inhibition [3]?
**A.** 0%

**Q.** Which results are given for Cc1c(C(=O)N[C@@H](C)c2ccccc2)c2cc(O)c(Br)cc2n1C1CCCCC1?
**A.** Inhibition [1]: 98%; Inhibition [2]: 95%; Inhibition [3]: 4%

**Q.** What does the source list for O=C(/C=C/c1ccc(Cl)c(Cl)c1)N1CCC(CN2CCC(c3cn(CC(=O)N4CCCCC4)c4ccccc34)CC2)CC1.O=C(O)C(F)(F)F?
**A.** Inhibition [1]: 100%; Inhibition [2]: 65%; Inhibition [3]: 52%

**Q.** CSc1ccc(C[C@@H](C)NC[C@H](O)c2cccc(Cl)c2)cc1.Cl was tested. Which Inhibition [1] did it give?
**A.** 97%

**Q.** And the Inhibition [2]?
**A.** 96%

**Q.** And the Inhibition [3]?
**A.** 8%

**Q.** What does the source list for COc1ccc(CC(C)NCC(O)c2ccc(Cl)c(Cl)c2)cc1 (centres undefined)?
**A.** Inhibition [1]: 98%; Inhibition [2]: 96%; Inhibition [3]: 0%

**Q.** With O=C(/C=C/c1ccc(Cl)c(Cl)c1)NCCCCCN1C2CCC1CC(c1c[nH]c3ccc(O)cc13)C2 (centres undefined) as the molecule, how does the Inhibition [1] read?
**A.** 100% and 91%

**Q.** And the Inhibition [2]?
**A.** 0% and 20%

**Q.** And the Inhibition [3]?
**A.** 9% and 26%

**Q.** For Cc1ccc(C2(O)CC3CCC(C2)N3C)cc1 (centres undefined), which Inhibition [1] is on record?
**A.** 92%

**Q.** And the Inhibition [2]?
**A.** 16%

**Q.** And the Inhibition [3]?
**A.** 0%

**Q.** CN(c1cc(NC(=O)c2ccc(F)cc2)ccn1)C1CCN(Cc2ccc(C#N)cc2)CC1.O=C(O)C(F)(F)F was tested. Which Inhibition [1] did it give?
**A.** 87%

**Q.** And the Inhibition [2]?
**A.** 54%

**Q.** And the Inhibition [3]?
**A.** 13%
